UbGFP stabilizer – Ubiquitin-GFP Assay; 67,000 tested, under 10 active; Potency, µM (doses to about 45.9 µM), most hits filed as activators; AID 526, 2006; Ubiquitin-GFP reporter cells, proteasome inhibition, GFP fluorescence; response scale: untreated = 0%, 10 µM MG-132 = 100%; active = well fitted activation curve with a large enough effect, not every such curve was filed as active; inconclusive = small, poorly fitted or top-dose-only effect, or another doubt; inactive = no such curve, though single readings can be large or run the other way
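Proteasome blockade was scored as a rise in GFP-expressing U2OS cells carrying a ubiquitin(G76V)-GFP construct, imaged after 4 hr compound treatment at 37 °C across a 46 uM–2.9 nM series.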
Imprint erasure – qHTS Assay for Compounds that Induce Erasure of Genomic Imprints. mouse ES Peg3-LacZ reporter, beta-gal luminescence, 40 h. Potency, µM (series often up to 60.7 µM), most hits filed as activators. 110,000 compounds, 0.02% hits. AID 1948, 2009
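Readout: BetaGlo luminescence (5 min, room temp) for LacZ from the normally silent maternal Peg3 allele in female Peg3LacZ-Neo ES cells. Cells 300/well, 40 h, 37C, 5% CO2. Data normalized per plate to negative controls.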
GFP derepression – qHTS Assay for Epigenetic Modulators | mouse C127i GFP locus derepression, cytometry, 30 h | Potency, µM (titrated, usually from 46.1 µM) | 68,000 compounds, 0.09% hits | AID 597, 2007
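Derepression screen: silenced CMV-GFP reporter in murine C127i cells, 30 h compound incubation at 37 C, washed cells imaged by laser-scanning cytometer to enumerate GFP-expressing objects of 20 to 120 um.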
p53ts 32C kill – qHTS Screen for Compounds that Selectively Target Cancer Cells with p53 Mutations: Cytotoxicity of p53ts Cells at the Permissive Temperature | 130,000 compounds, 0.93% hits | H1299-p53A138V at 32C, ATP luminescence viability, 24 h | AID 924, 2007 | Potency, µM (highest dose often 46.1 µM), usual class: cytotoxic; also: nearly all actives have a fitted effect of over 55% in size
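ATP-content luminescence (ATPlite) read-out after 24 h compound exposure at 32C in H1299-p53A138V cells (600/well). Tested up to 46 uM. Normalized to DMSO (0%) and 100 uM tamoxifen (100% killing); Hill-fit AC50.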
p53ts 39C kill – qHTS Screen for Compounds that Selectively Target Cancer Cells with p53 Mutations: Cytotoxicity of p53ts Cells at the Nonpermissive Temperature; 130,000 compounds, 1.5% hits; AID 902, 2007; H1299-p53A138V viability at 39C, ATP luminescence, 24 h; Potency, µM (doses to about 46.1 µM), hits mostly cytotoxic; also: nearly all actives have a fitted effect of over 55% in size
HBB splicing – qHTS Assay for Modulators of Hemoglobin Beta Chain Splicing | HBB splicing reporter cell assay, activation; EGFP reporter with mutant IVS2-654 intron; response scale: normalised to 500 nM splice-correcting PNA | Potency, µM (series often up to 46.1 µM), actives largely listed as activators | 65,000 compounds, 0.06% hits
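HeLa cells stably expressing EGFP interrupted by mutant beta-globin intron 2 (IVS2-654), 500/well in 2% FCS. Treated with compound for 2 days at 37C. Splicing correction scored as total well GFP intensity (488 nm excitation, 500-520 nm emission); 500 nM antisense PNA served as control.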
Each line names hits and unclear results; the compound was inactive in the other large screens. In the library only some 1.6% were active in any assay of this set; here they are far more common. Unless noted, calls follow the shape of the dose curve; as a rule, active = well fitted curve in the direction sought with a large enough effect; inconclusive = small, poorly fitted or top-dose-only effect, or another doubt; inactive = no such curve, though single readings can be large; an effect the other way counts as inactive or inconclusive.

O=C(Nc1ccc(-c2noc(CCc3ccccc3)n2)cc1)c1ccco1	p53ts 32C kill inconclusive, p53ts 39C kill 10µM
CCSc1ncc(Cl)c(C(=O)Nc2c(C(=O)Nc3cccc(C)c3)oc3ccccc23)n1	none (no result: UbGFP stabilizer, GFP derepression, HBB splicing)
Cc1cc(-n2c(SCc3ccccc3F)nc3[nH]ncc3c2=O)ccc1Cl	p53ts 39C kill 16µM (no result: UbGFP stabilizer, GFP derepression, HBB splicing)
Cc1cc(C2=NNC(=NC3CC3)SC2)c(C)n1-c1ccccc1	p53ts 39C kill 10µM (no result: UbGFP stabilizer, Imprint erasure, GFP derepression, p53ts 32C kill, HBB splicing)
Cc1ccc(O)c(NC(=O)c2cc(-c3ccc4c(c3)OCO4)on2)c1	p53ts 32C kill inconclusive, p53ts 39C kill inconclusive (no result: UbGFP stabilizer, GFP derepression, HBB splicing)
COc1cc(C(=O)Nc2sc3c(c2C(N)=O)CCC(C)C3)cc(OC)c1OC (stereo not given)	none (no result: UbGFP stabilizer, GFP derepression, HBB splicing)
Cc1ccc(Nc2nnc(SCC(=O)Nc3cccc(S(=O)(=O)N4CCCCC4)c3)s2)cc1	p53ts 39C kill 11.2µM (no result: UbGFP stabilizer, Imprint erasure, GFP derepression, HBB splicing)
Cc1nc2cc(NC(=O)NCc3ccc4c(c3)OCO4)ccc2o1	none
COc1ccc2nc(-c3ccc(N)cc3)[nH]c2c1	p53ts 32C kill 15.8µM, p53ts 39C kill inconclusive (no result: UbGFP stabilizer, Imprint erasure, GFP derepression, HBB splicing)
CCC(C(=O)Nc1cc(Cl)ccc1OC)n1nc(-c2ccccc2)ccc1=O (stereo not given)	none (no result: UbGFP stabilizer, GFP derepression, HBB splicing)
CCN(CC)c1ccc(NC(=O)c2ccco2)cc1	p53ts 32C kill 10µM, p53ts 39C kill 10µM
Oc1c(C(Nc2ccccn2)c2ccccn2)ccc2cccnc12 (stereo not given)	GFP derepression 5.01µM, p53ts 39C kill 3.98µM
CCCS(=O)(=O)c1ncc(Cl)c(C(=O)N(Cc2ccccc2)Cc2ccco2)n1	p53ts 32C kill inconclusive, p53ts 39C kill 3.2µM (no result: UbGFP stabilizer, GFP derepression, HBB splicing)
CC(=O)Nc1ccc(NC(=O)c2cc(-c3ccc4c(c3)OCCO4)on2)cc1	p53ts 32C kill inconclusive, p53ts 39C kill 1.6µM (no result: UbGFP stabilizer, GFP derepression, HBB splicing)
O=[N+]([O-])c1ccc2ncccc2c1CCc1c([N+](=O)[O-])ccc2ncccc12	none
CCN1CCN(CCCNC(=O)c2cc3c(s2)-c2ccccc2OC3)CC1	none (no result: UbGFP stabilizer, GFP derepression, HBB splicing)
Cc1cc(NC(=O)c2ccc3c(c2)OCCO3)no1	p53ts 32C kill 1.6µM, p53ts 39C kill 2µM
CCc1ccccc1N(CC)C(=O)c1cc2c(s1)-c1ccccc1SC2	p53ts 39C kill inconclusive (no result: UbGFP stabilizer, GFP derepression, HBB splicing)
O=C(Nc1cccnc1)c1ccc(NC(=O)c2ccco2)cc1	none
COc1ccc2nc(C)cc(Nc3ccc(Cl)c(Cl)c3)c2c1	p53ts 32C kill inconclusive, p53ts 39C kill 12.6µM (no result: UbGFP stabilizer, GFP derepression, HBB splicing)
Cc1ccc(N(CC(C)C)S(=O)(=O)c2nnc(NC(=O)c3ccco3)s2)cc1	none (no result: UbGFP stabilizer, GFP derepression, HBB splicing)
O=c1c2ccccc2cnn1-c1nc2ccccc2s1	p53ts 32C kill 0.79µM, p53ts 39C kill 1µM (no result: UbGFP stabilizer)
CCS(=O)(=O)c1ncc(Cl)c(C(=O)Nc2ccccc2)n1	p53ts 32C kill inconclusive, p53ts 39C kill 4µM (no result: UbGFP stabilizer, GFP derepression, HBB splicing)
CCOc1ccc(C(=O)Nc2cc(C)on2)cc1OCC	none
CCOC(=O)c1ccc(NC(=O)c2nc(S(=O)(=O)Cc3ccccc3)ncc2Cl)cc1	p53ts 39C kill 13µM (no result: UbGFP stabilizer, GFP derepression, HBB splicing)
Cc1nc2cc(NC(=O)N3c4ccccc4CC3C)ccc2o1 (stereo not given)	p53ts 32C kill 10µM, p53ts 39C kill 10µM
Cc1ccnc(NC(c2cc(C)ccc2O)c2ccc3cccnc3c2O)c1 (stereo not given)	p53ts 32C kill inconclusive, p53ts 39C kill 12.6µM (no result: UbGFP stabilizer, GFP derepression, HBB splicing)
Cc1ccc(Nc2nnc(SCC(=O)Nc3ncc(C(F)(F)F)cc3Cl)s2)cc1	none (no result: UbGFP stabilizer, Imprint erasure, GFP derepression, p53ts 32C kill, HBB splicing)
O=C(Nc1nc2c(F)cccc2s1)c1ccc2c(c1)OCCO2	p53ts 32C kill 10µM, p53ts 39C kill 5µM (no result: UbGFP stabilizer, GFP derepression, HBB splicing)
CCCc1oc2ccc(NS(=O)(=O)c3ccc(OC)cc3)cc2c1C(=O)OCC	p53ts 39C kill inconclusive (no result: UbGFP stabilizer, GFP derepression, HBB splicing)
CN(c1ccccc1)S(=O)(=O)c1ccc(NC(=O)c2nc(S(C)(=O)=O)ncc2Cl)cc1	p53ts 32C kill inconclusive, p53ts 39C kill 3.2µM (no result: UbGFP stabilizer, GFP derepression, HBB splicing)
CC(C)C[C@H](NC(=O)N1CCCCCC1)C(=O)N[C@H](Cc1cn(C)c2ccccc12)C(=O)N[C@H](Cc1ccccn1)C(=O)O	none (no result: HBB splicing)
COC(=O)CNc1c(-c2ccccn2)nc2ccc(Br)cn12	p53ts 32C kill 15.8µM, p53ts 39C kill 12.6µM

Screening results deposited in PubChem by National Center for Advancing Translational Sciences (NCATS).
